Data on six molecules can be found in PubChem BioAssay (NCI).

A short description of test [1]: NCI Yeast Anticancer Drug Screen. Data for the rad50 strain (AID 155).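 Also: 0% = growth of vehicle-only cultures of the same strain.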 The note with it: S. cerevisiae rad50 strain growth inhibition, active compounds read high. A digest of the protocol:
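Relative growth inhibition (compound vs vehicle) was measured in yeast with a defined repair-gene alteration.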

Test [2] can be described thus: NCI Yeast Anticancer Drug Screen. Data for the mec2-1 strain (AID 157). The note with it: S. cerevisiae mec2-1 strain, active compounds read high. The method in brief:
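Each compound was tested on mec2-1 yeast, a strain altered in DNA damage repair or cell cycle control. Growth inhibition is reported relative to vehicle.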

The nature of test [3]: NCI Yeast Anticancer Drug Screen. Data for the sgs1 mgt1 strain (AID 161).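 Also: 0% = growth of cultures given vehicle only.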 The note with it: S. cerevisiae sgs1 mgt1 strain, active compounds read high. The method in brief:
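Genetically altered yeast, compound exposure, growth inhibition relative to vehicle.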

Test [4] in a line: NCI Yeast Anticancer Drug Screen. Data for the cln2 rad14 strain (AID 165).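 Also: 0% = growth equal to vehicle treated cultures.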 The note with it: S. cerevisiae cln2 rad14 strain, active compounds read high. A digest of the protocol: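 Test compounds were added to cln2 rad14 yeast cultures; inhibition of growth was then determined by comparison with vehicle treatment.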
Test [5] can be described thus: NCI Yeast Anticancer Drug Screen. Data for the bub3 strain (AID 167). To be noted: S. cerevisiae bub3 mutant strain, active compounds read high. The method in brief: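 Screening used yeast with an engineered genetic alteration affecting cell cycle control. Compound-exposed cultures were compared with vehicle cultures, and reduced growth was taken as inhibition.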
Test [6] can be described thus: NCI Yeast Anticancer Drug Screen. Data for the mlh1 rad18 strain (AID 175). To be noted: S. cerevisiae mlh1 rad18 strain growth inhibition, active compounds read high. The method in brief:
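Inhibition values reflect reduced growth of mutant yeast versus vehicle-treated controls following compound exposure; the mutations affect DNA damage repair.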

Setting [7] is: at 5.0 µM (retest, dose inferred, filed as 0.5).
The mark [8] stands for this setting: at 50.0 µM (retest, dose inferred, filed as 5.0).

Structures are written as SMILES. Compounds without any hit were thinned out: in the full panel of roughly 79,000, 15% have a hit. A number with no mark means an inactive call. Active and inactive are the calls of the source. Rule as the data show it: active = growth inhibition above about 70%; inactive = the rest.

`CCCCCCCCCCCCCCCCNC(=O)/C(=C\c1ccccc1O)NC(=O)c1ccccc1`: the growth inhibition was 0% in test [1] (setting [7]); 6% in test [1] (setting [8]); 66.2% in test [1] (at 50.0 µM); -8% in test [2] (setting [7]); -2% in test [2] (setting [8]); 35.1% in test [2] (at 50.0 µM). Moreover, the growth inhibition in test [3] (setting [7]) is 0%; in test [3] (setting [8]), 14%; in test [3] (at 50.0 µM) it was 71.7% (active); in test [4] (setting [7]) it was 33%; in test [4] (setting [8]) it was -20%; in test [4] (at 50.0 µM) it was 27.3%. Also, the growth inhibition was 2% in test [5] (setting [7]); 8% in test [5] (setting [8]); 73.7% (active) in test [5] (at 50.0 µM); 18% in test [6] (setting [7]); -6% in test [6] (setting [8]); 67.6% in test [6] (at 50.0 µM).

Consider `COc1ccc(I)c(C=NC2CCCCC2)c1C`, for which the growth inhibition is 41% in test [1] (setting [7]); 94% (active) in test [1] (setting [8]); 97.2% (active) in test [1] (at 50.0 µM); 16% in test [2] (setting [7]); 82% (active) in test [2] (setting [8]); 91.5% (active) in test [2] (at 50.0 µM). Also, the growth inhibition in test [3] (setting [7]) was 41%; in test [3] (setting [8]) it was 92% (active); in test [3] (at 50.0 µM), 99% (active); in test [4] (setting [7]), 1%; in test [4] (setting [8]), 88% (active); in test [4] (at 50.0 µM), 41.8%. Besides, the growth inhibition was 35% in test [5] (setting [7]); 94% (active) in test [5] (setting [8]); 89.4% (active) in test [5] (at 50.0 µM); 27% in test [6] (setting [7]); 93% (active) in test [6] (setting [8]); 94.7% (active) in test [6] (at 50.0 µM).

As for `CCCc1cc2c(cc1COc1ccccc1C(=O)O)OCO2`, the growth inhibition in test [1] (setting [7]) was -1%; in test [1] (setting [8]), 49%; in test [1] (at 50.0 µM) it was 56.4%; in test [2] (setting [7]), -4%; in test [2] (setting [8]) it was 52%; in test [2] (at 50.0 µM), 59.8%. For the same molecule, the growth inhibition in test [3] (setting [7]) is -7%; in test [3] (setting [8]), 25%; in test [3] (at 50.0 µM) it was 38.4%; in test [4] (setting [7]) it was -2%; in test [4] (setting [8]), 51%; in test [4] (at 50.0 µM) it was 33.4%. Besides, the growth inhibition is -6% in test [5] (setting [7]); 31% in test [5] (setting [8]); 25.4% in test [5] (at 50.0 µM); -2% in test [6] (setting [7]); 58% in test [6] (setting [8]); 61.4% in test [6] (at 50.0 µM).

`COc1ccc(C(=O)[O][Sn]([c]2ccccc2)([c]2ccccc2)[c]2ccccc2)c(OC)c1OC`: the growth inhibition in test [1] (setting [7]) is 100% (active); in test [1] (setting [8]), 99% (active); in test [1] (at 50.0 µM), 98.7% (active); in test [2] (setting [7]) it was 100% (active); in test [2] (setting [8]) it was 100% (active); in test [2] (at 50.0 µM), 99.1% (active). The growth inhibition in test [3] (setting [7]) is 99% (active); in test [3] (setting [8]) it was 99% (active); in test [3] (at 50.0 µM) it was 98.8% (active); in test [4] (setting [7]), 99% (active); in test [4] (setting [8]), 99% (active); in test [4] (at 50.0 µM) it was 88.2% (active). For the same molecule, the growth inhibition in test [5] (setting [7]) was 100% (active); in test [5] (setting [8]), 100% (active); in test [5] (at 50.0 µM) it was 98.9% (active); in test [6] (setting [7]) it was 99% (active); in test [6] (setting [8]), 99% (active); in test [6] (at 50.0 µM), 98.4% (active).

For the molecule `CCCNC(=O)N(CC(C)(C)C)S(=O)(=O)c1ccc(Cl)cc1`, the growth inhibition was -4% in test [1] (setting [7]); -10% in test [1] (setting [8]); 71.1% (active) in test [1] (at 50.0 µM); -2% in test [2] (setting [7]); -10% in test [2] (setting [8]); 93.1% (active) in test [2] (at 50.0 µM). Also, the growth inhibition in test [3] (setting [7]) is -2%; in test [3] (setting [8]) it was 0%; in test [3] (at 50.0 µM), 68.3%; in test [4] (setting [7]), -4%; in test [4] (setting [8]), -17%; in test [4] (at 50.0 µM), 86.8% (active). Besides, the growth inhibition in test [5] (setting [7]) is 7%; in test [5] (setting [8]) it was 27%; in test [5] (at 50.0 µM), 99.5% (active); in test [6] (setting [7]) it was -5%; in test [6] (setting [8]), -97%; in test [6] (at 50.0 µM) it was 36.2%.

Turning to `O=C(CCc1ccccc1)COC(=O)c1ccc([N+](=O)[O-])cc1`, the growth inhibition in test [1] (setting [7]) was -13%; in test [1] (setting [8]) it was -14%; in test [1] (at 50.0 µM) it was -10.4%; in test [2] (setting [7]), -2%; in test [2] (setting [8]), -25%; in test [2] (at 50.0 µM) it was 3.45%. Also, the growth inhibition was -6% in test [3] (setting [7]); 8% in test [3] (setting [8]); -3.6% in test [3] (at 50.0 µM); -26% in test [4] (setting [7]); -14% in test [4] (setting [8]); 10.9% in test [4] (at 50.0 µM). Further, the growth inhibition in test [5] (setting [7]) is -1%; in test [5] (setting [8]), -7%; in test [5] (at 50.0 µM) it was 55%; in test [6] (setting [7]), -15%; in test [6] (setting [8]) it was -23%; in test [6] (at 50.0 µM), 16.4%.
